Measurements reported in PubChem BioAssay.
Inconclusive results are not listed. Active and inactive are the calls of the source.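 Rule for the calls, unless noted: active = percent response above a set limit, the screen-wide mean plus 3 SD (cut at about 130% in these data); inactive = the rest.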

Legend:
[1] = yeast TOR pathway RPL19A-GFP modulators, primary screen, cell-based, S. cerevisiae, multiplex flow cytometry (AID 1862; in the data active = percent of DMSO control GFP below about 86%;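 note: lower values mimic rapamycin by blocking the RPL19A rise seen in DMSO cells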); details: S. cerevisiae RPL19A-GFP strain, flow cytometry fluorescence, 3 h; at 10 µM; stronger effect = lower value
[2] = modulators of MEP2-GFP levels in yeast, primary screen, S. cerevisiae, multiplex flow cytometry (AID 1867;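 active = GFP response, as percent of the DMSO control, above the screen-wide mean plus 3 SD, about 139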;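 note: median GFP channel fluorescence of barcode-gated MEP2-GFP cells measured by flow cytometry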); details: S. cerevisiae MEP2-GFP strain, 3 h, at 10 µM, stronger effect = higher value, 100% means same as DMSO wells
[3] = modulators of CIT2-GFP expression in yeast, primary screen, S. cerevisiae, GFP fusion, multiplex flow cytometry (AID 1870); details: 3 h, at 10 µM, stronger effect = higher value;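 note: barcoded CIT2-GFP strain pooled with four other GFP strains with rapamycin as positive control; median GFP fluorescence per well over plate mean of DMSO wells so 100% = DMSO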
[4] = modulators of LAP4-GFP expression in yeast, primary screen, S. cerevisiae, multiplex flow cytometry (AID 1873;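 active = GFP signal, as percent of the solvent control, above the screen mean plus 3 SD, about 149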); details: 3 h, at 10 µM, stronger effect = higher value
[5] = modulators of AGP1-GFP expression in yeast TOR pathway, primary screen, cell-based, multiplex flow cytometry, S. cerevisiae (AID 1887;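 active = GFP signal above the screen-wide mean plus 3 SD, that is over about 124.5% of the solvent control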;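 note: AGP1-GFP fusion strain of S. cerevisiae within a five-strain barcoded multiplex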); details: 3 h, at 10 µM, stronger effect = higher value
[6] = inhibitors of CD8+ T cell-vesicle binding, pilot screen, LFA-1/ICAM-1 modulator project, MLPCN validation set, flow cytometry (AID 2523;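 active = response below a set limit, under 55% cells CD8-positive and vesicle-bound, and CD8 cells' 90th-percentile brightness under 279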;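 for vesicle binding response: mean PE anti-B7-1 fluorescence of CD8+ cells relative to row control; 100% = QL9-loaded vesicles with DMSO vehicle in the same plate row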); details: 2C mouse CD8+ T cells, at 7 µM, stronger effect = lower value; double positive events: measured here: CD8+/vesicle+ event percentage
[7] = target: Integrin beta-1 (Homo sapiens) + Integrin alpha-4 (Homo sapiens) (UniProt P13612+P05556); experiment: inhibition of HUTS-21 binding to VLA-4, pilot screen, VLA-4 allosteric modulator project, U937 cells, HUTS-21 mAb, flow cytometry, validation set (AID 2674;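 active = inhibition above 50%, about 3 SD of the validation set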;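 note: antibody binding induced by the VLA-4 ligand LDV present at three times its Kd; 0% = LDV ligand with antibody and no compound and 100% = antibody without LDV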); details: HUTS-21 LIBS mAb binding, at 6.7 µM, stronger effect = higher value, binding induced by LDV ligand
[8] = superoxide lowering in aged yeast cells, pilot screen, validation compound set (AID 2706;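 active = superoxide response below 65% of plate, a cut near 3 SD across the whole screen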;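 note: yeast exposed to compound for one week at 30 degrees C before staining; 100% = mean of all compound wells on the same plate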); details: S. cerevisiae aging, superoxide DHE fluorescence; at 10 µM; stronger effect = lower value
[9] = target: Beta-adrenergic receptor kinase 1 (Homo sapiens) (UniProt P25098); experiment: GRK2 binders displacing RNA aptamer, biochemical, validation, human GRK2, bead flow cytometry (AID 488806;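 active = aptamer binding inhibition above 30%, about 3 SD of noise from non-fluorescent compounds; inactive = inhibition at or below 30%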); details: bead-bound GRK2, FAM-aptamer displacement, at 10 µM, stronger effect = higher value
[10] = target: Beta-2 adrenergic receptor (Homo sapiens) (UniProt P07550); experiment: beta2AR agonists driving receptor internalization, pilot screen, cell-based, FAP fluorogen, flow cytometry, validation set (AID 504459;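 active = percent response above 42, roughly 3 SD of non-fluorescent test compounds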;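 note: agonist-driven loss of surface beta2AR via internalization measured by FAP dye flow cytometry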); details: Am2.2-beta2AR cells, FAP surface receptor flow cytometry; at 10 µM; stronger effect = higher value
[11] = target: AP-2 complex subunit beta (Homo sapiens) (UniProt P63010); experiment: inhibitors of arrestin peptide binding to AP2, pilot screen, biochemical, validation set, GST-AP2 beads, flow cytometry (AID 504541;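 active = inhibition above 54%, about 3 SD of non-fluorescent compounds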;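 note: AP2 carries R879A mutation and is captured from E. coli lysate; bead-bound FITC arrestin peptide fluorescence measuring arrestin peptide binding to AP2; 0% = DMSO wells and 100% = excess unlabeled arrestin peptide control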); details: FITC arrestin peptide, at 10 µM, stronger effect = higher value, AP2 beta2 appendage fragment, R879A mutant
[12] = yeast V-ATPase proton transport modulators, S. cerevisiae, pHLuorin, HTS validation (AID 504600; in the data active = response above about 15%;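 note: plate controls were DMSO for no effect and reference compound for full effect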); details: S. cerevisiae pHLuorin cytosolic pH, at 10 µM, stronger effect = higher value
[13] = test system: anti-desmoglein-3 scFv antibody binding to human DSG3; experiment: inhibitors of anti-DSG3 scFv binding to DSG3, pilot screen, biochemical, validation compound set, bead-based, flow cytometry (AID 588368;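 active = binding below the plate cutoff, the plate median minus 3 SD, with a reading above zero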;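 note: signal is the median channel fluorescence of bead-bound GFP antibody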); details: Protein G beads, DSG3-Fc, scFv-GFP binding, at 10 µM, stronger effect = lower value
[14] = inhibitors of fungal efflux pumps CDR1, CDR2, MDR1, pilot screen, validation compound set, multiplex, phenotypic (AID 588506;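 active = efflux inhibition above 0.42, the validation set average plus 4 SD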;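 note: Nile Red retained in cells so higher fluorescence means more efflux inhibition; 0 = negative control wells and 1 = enniatin B 25 µM full block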); details: S. cerevisiae pump-expressing triplex, Nile Red efflux flow cytometry; at 10 µM; stronger effect = higher value; the pumps come from Candida albicans
[15] = target: ATP-binding cassette sub-family B member 6 (Homo sapiens) (UniProt Q9NP58); experiment: ABCB6 transporter inhibitors, pilot screen, K562-ABCB6 cells, flow cytometry, validation set (AID 588550;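 active = inhibition above the screen-wide mean plus 3 SD, about 51%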;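 note: 0% = DMSO wells and 100% = benzethonium chloride 70 µM positive control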); details: K562-ABCB6 porphyrin accumulation, 1 h, at 10 µM, stronger effect = higher value
[16] = promoters of myeloid differentiation in arrested cells, primary screen, cell-based, GFP/MAC1 double positive, flow cytometry, validation set (AID 588685;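 active = differentiation response of at least 50%, scaled between solvent and reference control, from cells with both markers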;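 note: compound exposure lasts four days before antibody staining and flow analysis; 0% = DMSO wells and 100% = 5 µM fulvestrant positive control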); details: ER-HoxA9 marrow cells, stronger effect = higher value, normalized: vehicle 0, fulvestrant 100

Chain of ATP-binding cassette sub-family B member 6 (Homo sapiens) (Q9NP58 whole entry, looked up): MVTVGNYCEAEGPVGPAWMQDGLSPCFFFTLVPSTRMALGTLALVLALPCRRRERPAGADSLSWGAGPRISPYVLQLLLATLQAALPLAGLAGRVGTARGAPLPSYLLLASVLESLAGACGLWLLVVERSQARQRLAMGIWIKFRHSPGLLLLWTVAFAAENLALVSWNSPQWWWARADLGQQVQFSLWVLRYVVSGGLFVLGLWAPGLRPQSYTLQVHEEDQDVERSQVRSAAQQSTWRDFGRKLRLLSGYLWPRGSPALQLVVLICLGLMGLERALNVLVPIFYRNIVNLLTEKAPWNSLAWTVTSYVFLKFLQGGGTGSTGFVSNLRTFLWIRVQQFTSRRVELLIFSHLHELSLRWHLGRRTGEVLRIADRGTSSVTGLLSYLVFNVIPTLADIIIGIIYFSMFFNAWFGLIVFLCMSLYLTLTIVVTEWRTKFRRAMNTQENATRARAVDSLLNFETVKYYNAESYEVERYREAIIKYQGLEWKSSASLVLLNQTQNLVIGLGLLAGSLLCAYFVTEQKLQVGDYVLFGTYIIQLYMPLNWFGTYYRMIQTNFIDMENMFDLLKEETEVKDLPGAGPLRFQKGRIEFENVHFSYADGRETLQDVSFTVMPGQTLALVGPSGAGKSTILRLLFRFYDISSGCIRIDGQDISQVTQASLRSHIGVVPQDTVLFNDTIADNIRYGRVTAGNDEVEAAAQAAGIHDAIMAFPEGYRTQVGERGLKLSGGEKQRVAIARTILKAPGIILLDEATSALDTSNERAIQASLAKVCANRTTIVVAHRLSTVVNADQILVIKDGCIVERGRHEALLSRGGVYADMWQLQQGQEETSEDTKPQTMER
Chain of Beta-2 adrenergic receptor (Homo sapiens) (P07550 whole entry, looked up): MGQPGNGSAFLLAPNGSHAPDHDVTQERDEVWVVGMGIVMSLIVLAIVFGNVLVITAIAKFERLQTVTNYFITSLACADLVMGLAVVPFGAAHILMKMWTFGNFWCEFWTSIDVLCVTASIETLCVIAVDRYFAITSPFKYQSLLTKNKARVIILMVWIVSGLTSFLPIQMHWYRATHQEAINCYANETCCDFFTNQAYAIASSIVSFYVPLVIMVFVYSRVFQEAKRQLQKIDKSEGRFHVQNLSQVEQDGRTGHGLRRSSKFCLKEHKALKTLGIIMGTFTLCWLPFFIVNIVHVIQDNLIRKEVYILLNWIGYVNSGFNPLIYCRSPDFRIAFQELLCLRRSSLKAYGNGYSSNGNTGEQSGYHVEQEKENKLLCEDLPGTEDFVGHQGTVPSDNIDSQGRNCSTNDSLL
Chain of Integrin beta-1 (Homo sapiens) + Integrin alpha-4 (Homo sapiens) (P05556 whole entry, looked up): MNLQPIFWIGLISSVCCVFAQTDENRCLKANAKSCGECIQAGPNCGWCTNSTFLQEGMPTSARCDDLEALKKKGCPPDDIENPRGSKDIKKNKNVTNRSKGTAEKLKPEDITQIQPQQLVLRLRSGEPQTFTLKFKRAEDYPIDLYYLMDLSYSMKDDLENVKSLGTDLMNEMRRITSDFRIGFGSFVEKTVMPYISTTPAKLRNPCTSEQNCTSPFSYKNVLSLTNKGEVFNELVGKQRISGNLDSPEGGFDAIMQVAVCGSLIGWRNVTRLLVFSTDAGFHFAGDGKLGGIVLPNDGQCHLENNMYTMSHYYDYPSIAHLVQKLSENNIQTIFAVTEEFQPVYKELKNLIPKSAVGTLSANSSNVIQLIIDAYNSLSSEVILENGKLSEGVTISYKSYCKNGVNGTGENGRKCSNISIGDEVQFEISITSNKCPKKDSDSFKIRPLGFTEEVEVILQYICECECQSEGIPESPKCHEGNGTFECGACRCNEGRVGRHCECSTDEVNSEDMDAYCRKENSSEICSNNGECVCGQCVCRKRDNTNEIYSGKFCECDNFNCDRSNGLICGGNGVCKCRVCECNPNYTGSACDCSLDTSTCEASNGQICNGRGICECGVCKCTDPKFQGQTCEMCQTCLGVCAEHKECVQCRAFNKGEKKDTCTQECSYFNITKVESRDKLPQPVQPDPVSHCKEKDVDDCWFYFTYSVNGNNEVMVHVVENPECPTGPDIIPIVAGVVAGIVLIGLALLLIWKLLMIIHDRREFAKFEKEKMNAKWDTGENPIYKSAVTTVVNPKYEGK
Chain of Integrin beta-1 (Homo sapiens) + Integrin alpha-4 (Homo sapiens) (P13612 whole entry, looked up): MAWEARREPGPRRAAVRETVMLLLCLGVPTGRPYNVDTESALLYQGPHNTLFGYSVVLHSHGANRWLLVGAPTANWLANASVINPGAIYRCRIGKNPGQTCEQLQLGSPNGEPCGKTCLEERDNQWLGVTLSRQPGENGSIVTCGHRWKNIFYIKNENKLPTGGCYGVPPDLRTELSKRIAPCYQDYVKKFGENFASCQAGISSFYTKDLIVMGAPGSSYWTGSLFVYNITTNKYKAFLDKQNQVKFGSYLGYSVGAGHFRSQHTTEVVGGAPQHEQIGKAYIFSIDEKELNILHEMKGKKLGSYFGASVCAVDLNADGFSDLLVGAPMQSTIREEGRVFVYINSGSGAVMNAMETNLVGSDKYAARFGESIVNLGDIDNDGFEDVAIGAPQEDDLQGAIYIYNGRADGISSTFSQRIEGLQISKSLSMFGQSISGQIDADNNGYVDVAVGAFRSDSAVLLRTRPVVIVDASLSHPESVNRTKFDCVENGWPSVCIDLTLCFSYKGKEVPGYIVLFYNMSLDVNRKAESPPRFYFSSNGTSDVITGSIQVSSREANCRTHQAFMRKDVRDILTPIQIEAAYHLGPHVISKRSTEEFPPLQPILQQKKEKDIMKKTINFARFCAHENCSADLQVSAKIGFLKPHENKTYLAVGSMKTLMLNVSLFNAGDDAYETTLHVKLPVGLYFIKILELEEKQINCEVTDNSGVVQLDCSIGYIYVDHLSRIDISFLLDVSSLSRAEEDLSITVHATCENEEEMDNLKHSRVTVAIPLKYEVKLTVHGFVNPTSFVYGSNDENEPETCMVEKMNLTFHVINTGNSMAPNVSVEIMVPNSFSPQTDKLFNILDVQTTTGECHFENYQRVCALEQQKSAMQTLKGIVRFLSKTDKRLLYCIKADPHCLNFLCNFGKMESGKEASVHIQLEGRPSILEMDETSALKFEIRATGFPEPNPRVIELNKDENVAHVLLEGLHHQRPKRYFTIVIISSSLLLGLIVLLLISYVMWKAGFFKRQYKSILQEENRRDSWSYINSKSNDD
Chain of Beta-adrenergic receptor kinase 1 (Homo sapiens) (P25098 whole entry, looked up): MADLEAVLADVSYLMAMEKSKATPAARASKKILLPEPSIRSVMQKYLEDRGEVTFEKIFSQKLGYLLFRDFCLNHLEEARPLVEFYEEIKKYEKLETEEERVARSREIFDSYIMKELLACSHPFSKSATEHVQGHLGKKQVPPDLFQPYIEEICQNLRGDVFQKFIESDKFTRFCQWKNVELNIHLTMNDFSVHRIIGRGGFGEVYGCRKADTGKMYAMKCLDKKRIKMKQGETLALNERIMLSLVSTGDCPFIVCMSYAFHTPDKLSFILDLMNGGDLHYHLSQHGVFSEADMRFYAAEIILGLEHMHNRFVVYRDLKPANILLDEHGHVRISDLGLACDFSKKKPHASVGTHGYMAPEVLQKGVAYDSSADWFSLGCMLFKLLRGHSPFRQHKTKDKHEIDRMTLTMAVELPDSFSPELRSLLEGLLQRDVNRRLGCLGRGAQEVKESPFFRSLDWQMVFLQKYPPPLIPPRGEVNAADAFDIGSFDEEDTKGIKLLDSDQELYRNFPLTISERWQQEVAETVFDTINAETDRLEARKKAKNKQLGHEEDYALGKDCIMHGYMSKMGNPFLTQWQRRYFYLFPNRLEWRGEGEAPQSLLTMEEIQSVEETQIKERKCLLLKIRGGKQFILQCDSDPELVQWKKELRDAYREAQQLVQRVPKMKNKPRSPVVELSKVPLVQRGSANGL
Chain of AP-2 complex subunit beta (Homo sapiens) (P63010 whole entry, looked up, the tested form may be a part, one chain of several): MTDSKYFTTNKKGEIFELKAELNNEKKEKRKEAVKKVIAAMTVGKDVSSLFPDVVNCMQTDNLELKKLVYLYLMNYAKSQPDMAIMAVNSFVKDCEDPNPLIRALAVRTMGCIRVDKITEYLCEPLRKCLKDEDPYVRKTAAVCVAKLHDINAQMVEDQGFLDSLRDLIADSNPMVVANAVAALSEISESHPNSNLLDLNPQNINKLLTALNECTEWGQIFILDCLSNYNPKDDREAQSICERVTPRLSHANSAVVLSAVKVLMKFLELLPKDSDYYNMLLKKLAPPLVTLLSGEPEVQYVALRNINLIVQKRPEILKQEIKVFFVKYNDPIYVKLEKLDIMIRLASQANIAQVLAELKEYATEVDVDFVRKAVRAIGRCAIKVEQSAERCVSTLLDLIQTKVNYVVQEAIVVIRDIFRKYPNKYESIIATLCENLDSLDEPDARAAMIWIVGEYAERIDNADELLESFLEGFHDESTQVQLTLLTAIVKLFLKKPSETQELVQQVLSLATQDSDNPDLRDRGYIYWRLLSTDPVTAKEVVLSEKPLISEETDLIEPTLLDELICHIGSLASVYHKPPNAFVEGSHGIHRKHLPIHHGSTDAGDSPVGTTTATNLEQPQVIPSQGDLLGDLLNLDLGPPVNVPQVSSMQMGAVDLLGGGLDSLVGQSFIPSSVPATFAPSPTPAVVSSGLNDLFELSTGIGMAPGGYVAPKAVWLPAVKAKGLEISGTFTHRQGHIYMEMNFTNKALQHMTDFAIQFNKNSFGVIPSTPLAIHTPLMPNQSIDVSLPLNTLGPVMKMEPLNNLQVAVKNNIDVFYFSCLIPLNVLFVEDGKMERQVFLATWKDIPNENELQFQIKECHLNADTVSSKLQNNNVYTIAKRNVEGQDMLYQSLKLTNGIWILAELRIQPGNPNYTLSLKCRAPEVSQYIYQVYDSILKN

COc1ccc2cc(C(=O)OC(C)C)sc(=O)c2c1OC
inactive: percent of DMSO control GFP [1] 106% | GFP response vs DMSO [2] 98.6% | percent response of DMSO control [3] 95.1% | GFP response vs DMSO [4] 121% | GFP response, % of DMSO [5] 106% | vesicle binding response [6] 220% | inhibition [7] 3.99% | superoxide response (% of plate) [8] 112% | aptamer binding inhibition [9] 0% | response [10] -12.6% | inhibition [11] -1.55% | response [12] -19.1% | binding (% of control) [13] 85.1% | efflux inhibition (fraction of control) [14] 0 | inhibition [15] 4% | differentiation response [16] 11.8%
61.9%: double positive events [6]

O=C(Oc1ccccc1)Oc1ccc2c(c1)oc(=O)c1ccccc12
60.1%: double positive events [6]
inactive: percent of DMSO control GFP [1] 96.3% | GFP response vs DMSO [2] 126% | percent response of DMSO control [3] 106% | GFP response vs DMSO [4] 90.2% | GFP response, % of DMSO [5] 102% | vesicle binding response [6] 230% | inhibition [7] -6.15% | superoxide response (% of plate) [8] 78.2% | aptamer binding inhibition [9] 2% | response [10] 4.41% | inhibition [11] 4.7% | response [12] 0.05% | binding (% of control) [13] 94.7% | efflux inhibition (fraction of control) [14] 0.34 | inhibition [15] 4% | differentiation response [16] 8.19%

CC(NC(=O)OCc1ccccc1)C(=O)N1CC(O)CC1C(=O)O (stereo not given)
inactive: percent of DMSO control GFP [1] 103% | GFP response vs DMSO [2] 112% | percent response of DMSO control [3] 90.1% | GFP response vs DMSO [4] 105% | GFP response, % of DMSO [5] 103% | vesicle binding response [6] 182% | inhibition [7] 6.4% | superoxide response (% of plate) [8] 97.5% | aptamer binding inhibition [9] 3% | response [10] 9.77% | inhibition [11] 31.1% | response [12] -4.2% | binding (% of control) [13] 99.5% | inhibition [15] 4% | differentiation response [16] 29.6%
active: efflux inhibition (fraction of control) [14] 0.8
62.9%: double positive events [6]

CS(=O)(=O)c1cccc(C(=O)Oc2ccccc2)c1
60.5%: double positive events [6]
inactive: percent of DMSO control GFP [1] 104% | GFP response vs DMSO [2] 97.2% | percent response of DMSO control [3] 106% | GFP response vs DMSO [4] 82.8% | GFP response, % of DMSO [5] 101% | vesicle binding response [6] 76.6% | inhibition [7] 9.92% | superoxide response (% of plate) [8] 99% | aptamer binding inhibition [9] 3% | response [10] -8.78% | inhibition [11] -4.57% | response [12] -0.27% | binding (% of control) [13] 100% | efflux inhibition (fraction of control) [14] -0.1 | inhibition [15] 3% | differentiation response [16] 10%

COC(=O)CN1C(=S)N(c2ccc(F)cc2)C(=O)C1CC(=O)Nc1ccccc1 (stereo not given)
57.4%: double positive events [6]
inactive: percent of DMSO control GFP [1] 99.7% | GFP response vs DMSO [2] 101% | percent response of DMSO control [3] 102% | GFP response vs DMSO [4] 120% | GFP response, % of DMSO [5] 118% | vesicle binding response [6] 189% | inhibition [7] 11.7% | superoxide response (% of plate) [8] 103% | aptamer binding inhibition [9] 1% | response [10] -25.4% | inhibition [11] 0.21% | response [12] 0.96% | binding (% of control) [13] 101% | efflux inhibition (fraction of control) [14] 0 | inhibition [15] -3% | differentiation response [16] -10.9%

C1CCC(C(CC2CCCCN2)C2CCCCC2)CC1 (stereo not given)
62%: double positive events [6]
inactive: percent of DMSO control GFP [1] 97.9% | GFP response vs DMSO [2] 107% | percent response of DMSO control [3] 101% | GFP response vs DMSO [4] 130% | GFP response, % of DMSO [5] 116% | vesicle binding response [6] 170% | inhibition [7] -17.3% | superoxide response (% of plate) [8] 119% | aptamer binding inhibition [9] -11% | response [10] 26.4% | inhibition [11] -6.24% | response [12] 2.51% | binding (% of control) [13] 109% | efflux inhibition (fraction of control) [14] 0.12 | inhibition [15] -5% | differentiation response [16] -5.97%

C=CC1=C(C(=O)O)N2C(=O)C(NC(=O)Cc3ccccc3)C2SC1 (stereo not given)
inactive: percent of DMSO control GFP [1] 101% | GFP response vs DMSO [2] 103% | percent response of DMSO control [3] 105% | GFP response vs DMSO [4] 82.8% | GFP response, % of DMSO [5] 100% | vesicle binding response [6] 134% | inhibition [7] 13.2% | superoxide response (% of plate) [8] 96.1% | response [10] 0.41% | inhibition [11] 15.3% | response [12] 1.11% | binding (% of control) [13] 101% | efflux inhibition (fraction of control) [14] 0.01 | inhibition [15] 7% | differentiation response [16] -31.2%
active: aptamer binding inhibition [9] 86%
62%: double positive events [6]

OC(C#CCN1CCCC1)(c1ccccc1)c1cccnc1 (stereo not given)
inactive: percent of DMSO control GFP [1] 98.9% | GFP response vs DMSO [2] 101% | percent response of DMSO control [3] 98.3% | GFP response vs DMSO [4] 103% | GFP response, % of DMSO [5] 107% | vesicle binding response [6] 166% | inhibition [7] 11.7% | superoxide response (% of plate) [8] 83.2% | aptamer binding inhibition [9] 6% | response [10] -14.6% | inhibition [11] -2.57% | response [12] 1.86% | binding (% of control) [13] 108% | efflux inhibition (fraction of control) [14] -0.09 | inhibition [15] -14% | differentiation response [16] 14.7%
60.3%: double positive events [6]

CCCCC[C@H](O)/C=C/C1=C(CCCCCCC(=O)O)C(=O)CC1
inactive: percent of DMSO control GFP [1] 105% | GFP response vs DMSO [2] 106% | percent response of DMSO control [3] 101% | GFP response vs DMSO [4] 95.9% | GFP response, % of DMSO [5] 103% | vesicle binding response [6] 98.4% | inhibition [7] -9.13% | superoxide response (% of plate) [8] 99.9% | aptamer binding inhibition [9] 4% | response [10] 2.65% | inhibition [11] 1.77% | binding (% of control) [13] 101% | efflux inhibition (fraction of control) [14] 0.125 | inhibition [15] 3% | differentiation response [16] -8.96%
56.3%: double positive events [6]
active: response [12] 31%

COc1ccc(CN2CCC(=O)NC2=O)cc1
59.9%: double positive events [6]
active: differentiation response [16] 116%
inactive: percent of DMSO control GFP [1] 102% | GFP response vs DMSO [2] 105% | percent response of DMSO control [3] 97.7% | GFP response vs DMSO [4] 105% | GFP response, % of DMSO [5] 96.5% | vesicle binding response [6] 170% | inhibition [7] 3.67% | superoxide response (% of plate) [8] 101% | aptamer binding inhibition [9] -2% | response [10] -1.29% | inhibition [11] 33.2% | response [12] -0.38% | binding (% of control) [13] 81.3% | efflux inhibition (fraction of control) [14] 0.08 | inhibition [15] 2%
